# Screening results from PubChem BioAssay.
# MEKK2 mut-MEK5 – MEK5 binding signal on mutant MEKK2 PB1, primary screen, biochemical, multiplex bead flow cytometry, Alexa488-MEK5; Alexa488-MEK5 binding to MEKK2 mutant; percent response, % at 10 µM; 290,000 compounds, 0.35% hits; in the data active = percent response above about 24%, passing the limit was not always enough
# CendR NRP1 mod – modulators of CendR peptide binding to NRP-1, primary screen, biochemical, fluorescence polarization, uHTS. Neuropilin-1 (Homo sapiens), O14786. FAM-RPARPAR peptide binding to NRP-1. inhibition, % at 25 µM. 360,000 compounds, 0.85% hits;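 active = inhibition or corrected inhibition above about 18%, plus a signal ratio from 0.5 to 1.5, limit read from the data, passing the limit was not always enough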
# Target sequence (O14786 whole entry, looked up): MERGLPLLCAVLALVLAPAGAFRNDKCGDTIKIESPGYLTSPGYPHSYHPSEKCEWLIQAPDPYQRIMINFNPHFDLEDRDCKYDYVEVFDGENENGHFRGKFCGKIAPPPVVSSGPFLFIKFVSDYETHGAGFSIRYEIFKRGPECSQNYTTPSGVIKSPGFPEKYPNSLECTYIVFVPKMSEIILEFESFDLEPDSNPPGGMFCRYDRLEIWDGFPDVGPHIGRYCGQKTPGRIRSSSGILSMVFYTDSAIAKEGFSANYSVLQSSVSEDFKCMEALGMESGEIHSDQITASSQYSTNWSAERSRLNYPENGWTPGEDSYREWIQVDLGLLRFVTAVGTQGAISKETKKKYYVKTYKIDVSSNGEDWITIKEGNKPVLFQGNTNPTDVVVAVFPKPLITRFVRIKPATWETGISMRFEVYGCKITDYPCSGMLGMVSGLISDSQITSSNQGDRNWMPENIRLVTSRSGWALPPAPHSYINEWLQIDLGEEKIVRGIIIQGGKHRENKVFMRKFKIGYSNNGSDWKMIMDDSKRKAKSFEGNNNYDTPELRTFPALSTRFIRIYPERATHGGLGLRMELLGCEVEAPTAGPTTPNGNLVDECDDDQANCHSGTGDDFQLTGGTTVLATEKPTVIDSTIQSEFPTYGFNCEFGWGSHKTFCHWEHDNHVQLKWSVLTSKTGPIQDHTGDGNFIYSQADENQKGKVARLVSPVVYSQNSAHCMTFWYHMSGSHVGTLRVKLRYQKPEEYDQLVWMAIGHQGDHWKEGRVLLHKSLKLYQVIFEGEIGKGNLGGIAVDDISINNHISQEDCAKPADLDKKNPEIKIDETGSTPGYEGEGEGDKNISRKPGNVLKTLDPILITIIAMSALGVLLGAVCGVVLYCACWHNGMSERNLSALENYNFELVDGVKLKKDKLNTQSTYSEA
# SKN-1 inh – suppressors of acrylamide-induced Pgst-4::GFP reporter in worms, primary screen, SKN-1 inhibitor project, whole organism, uHTS, GFP/RFP fluorescence ratio, strain VP596; 360,000 compounds, 0.49% hits; C. elegans VP596 Pgst-4::GFP/RFP ratio, 24 h; inhibition, % at 21.8 µM;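 active = interference check ratio from 0.5 to 1.5 plus GFP to RFP signal ratio inhibition reaching or exceeding a fixed threshold, cut at about 30% in these data, passing the limit was not always enough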
# MEKK3 PB1 HTS – modulators of MEKK3-MEK5 PB1 binding, primary screen, biochemical, wildtype MEKK3, multiplex bead flow cytometry, Alexa488-MEK5. bead-based flow cytometry, Alexa488-MEK5 binding to MEKK3; actives lie on both sides; 0 = blocked by unlabeled MEK5, 100 = vehicle. binding response (% of control), % at 10 µM. 290,000 compounds, 1.4% hits. AID 1529, 2009;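 active = binding response more than 3 SD above or below the average of its plate-row segment, actives on both sides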;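 note: Alexa488 bead fluorescence after subtracting the streptavidin-only scavenger bead signal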
# MEKK2 WT-MEK5 – modulators of MEK5 binding to wildtype MEKK2, primary screen, biochemical, multiplex bead flow cytometry, Alexa488-MEK5; Mitogen-activated protein kinase kinase kinase 2 (Homo sapiens), Q9Y2U5; Alexa488-MEK5 binding to MEKK2 WT; actives lie on both sides; binding response (% of control), % at 10 µM; 290,000 compounds, 1.1% hits; AID 1531, 2009; in the data active = binding response below about 67% or above about 130%
# MEKK2wt confirm – modulators of MEK5 binding to wildtype MEKK2, confirmation, biochemical, single concentration, multiplex bead flow cytometry | shares compounds with MEKK3 PB1 HTS | Alexa488-MEK5 binding to MEKK2 WT; actives lie on both sides | binding response (% of control), % at 10 µM | 5,900 compounds, 2.4% hits; in the data active = binding response below about 16% or above about 210%; inactive = in between
# MEKK2mut confirm – mutant MEKK2 PB1-MEK5 binding signal retest – biochemical, single concentration, multiplex bead flow cytometry, confirmation; shares compounds with MEKK3 PB1 HTS; percent response, % at 10 µM; 5,900 compounds, 2% hits; AID 1893, 2009; Alexa488-MEK5 binding to MEKK2 mutant; in the data active = percent response mostly above about 71%, no sharp cut-off; inactive = mostly below about 38%;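 note: higher means compound restores mutant binding toward wildtype level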
# MEKK3-MEK5 inh – MEKK3 wild-type PB1 binding to MEK5, inhibitors, confirmation, biochemical, bead multiplex flow cytometry, single concentration, wildtype; shares compounds with MEKK3 PB1 HTS; Alexa488-MEK5 binding to MEKK3; active compounds read low; binding response (% of control), % at 10 µM; 5,900 compounds, 1.8% hits;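 active = binding response below 72% of control, or above a set upper limit, though filed actives all read lower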;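 note: 100% = DMSO only wells and 0% = binding blocked by excess unlabeled MEK5; lower values mean stronger disruption of MEK5 binding to MEKK3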
# * hit, by the source's call; . = not tested or not shown; ! = not confirmed by another sample; [ ] = dose if it differs, or a comment. Most compounds without a hit are left out; they make up all but 3.2% or so of the library.
SMILES,MEKK2 mut-MEK5,CendR NRP1 mod,SKN-1 inh,MEKK3 PB1 HTS,MEKK2 WT-MEK5,MEKK2wt confirm,MEKK2mut confirm,MEKK3-MEK5 inh
COc1ccc(CC(=O)N2CCN=C2SCc2ccc([N+](=O)[O-])cc2)cc1,3.0,1.7,-10.7,130.0*,118.0,95.0,-4.0,99.0
COc1ccc(C[C@H]2CN3C(=NC[C@@H]3Cc3ccc(O)cc3)N2C[C@H](C)NC(=O)c2ccc(C)c(Br)c2)cc1,80.0*,5.8,-4.6,117.0,157.0*,4.0*[inhibitor],-47.0,2.0*
CCN(CC)S(=O)(=O)c1ccc(C)c(NC(=O)Cn2c(=O)cnc3ccccc32)c1,0.0,-17.7,-3.0,160.0*,107.0,100.0,0.0,102.0
Cc1ccc(NC(=O)NNC(=O)c2cccs2)cc1,0.0,-3.3,9.4,71.0*[inhibitor],94.0,102.0,0.0,106.0
COc1ccc2[nH]cc(CCNC(=O)Cc3ccc(Br)cc3)c2c1,4.0,-1.4,10.2,108.0,109.0,.,.,.
Cc1c(N2C(=O)c3ccc(Br)cc3C2=O)c(=O)n(-c2ccccc2)n1C,-16.0,-6.9,-10.1,2.0*[inhibitor],3.0*[inhibitor],97.0,5.0,100.0
O=C(O)COCC(=O)NCc1nc(-c2ccc(C(F)(F)F)cc2)no1,-24.0,2.3,-22.2,97.0,98.0,.,.,.
COc1ccc(S(=O)(=O)N(c2onc(C)c2Cl)S(=O)(=O)c2ccc(OC)c(OC)c2)cc1OC,9.0,-4.8,-5.3,131.0*,120.0,110.0,4.0,102.0
COc1ccc(C[C@@H]2CN3C(=NC[C@@H]3C)N2C[C@H](C)NC(=O)CCC2CCCCC2)cc1,5.0,5.9,5.8,99.0,108.0,.,.,.
C/C=C(\C)C(=O)N1CC2(CC(c3cccc(NC(=O)CC(c4ccccc4)c4ccccc4)c3)=NO2)C[C@H]1C(N)=O (stereo partly drawn),-7.0,.,.,95.0,96.0,.,.,.
COCCN(C(=O)COC(=O)/C=C/c1ccc(SC)cc1)c1c(N)n(Cc2ccccc2)c(=O)[nH]c1=O,.,8.0,-15.3,.,.,.,.,.
CCCC(=O)NC(=S)NNC(=O)c1ccc([N+](=O)[O-])cc1,4.0,-9.9,1.3,133.0*,100.0,95.0,3.0,99.0
C(#Cc1ccccc1)Cn1nnc2ccccc21,-1.0,5.2,19.6,99.0,96.0,.,.,.
O=C(N1CCN(c2ccccc2F)CC1)C1(c2cccs2)CCOCC1,0.0,8.2,15.8,134.0*,106.0,97.0,2.0,103.0
c1ccc(-c2nc(-c3ccco3)n3ccccc23)cc1,-1.0,-56.1,5.9,92.0,58.0*[inhibitor],101.0,-10.0,98.0
CC1CC(C)CN(S(=O)(=O)c2ccc3c(c2)CC(=O)N3)C1 (stereo not drawn),.,15.4,15.7,.,.,.,.,.
CCCCOCCCNC(=O)C[C@@H]1C[C@@]2(C(=O)OCC)CCCC=C2N(CCc2ccc(OC)c(OC)c2)C1=O,.,-19.0,2.4,.,.,.,.,.
CCCCNC(=O)c1nc(-c2ccccc2)oc1-c1ccc(Cl)cc1,.,5.1,21.4,.,.,.,.,.
CC1(C)CC(NC(=O)Cc2ccccc2[N+](=O)[O-])CC(C)(C)N1,1.0,12.4,-1.3,142.0*,108.0,102.0,7.0,100.0
COc1ccccc1C(=O)NCCC(=O)Nc1ccc(S(=O)(=O)N2CCC(C)CC2)cc1,.,-0.1,3.3,.,.,.,.,.
CCN1CCN(c2cc(C)c3cc(NC(=O)c4cc(OC)cc(OC)c4)ccc3n2)CC1,7.0,-9.0,-12.3,111.0,139.0*,147.0,14.0,98.0
Cc1ccc(NC(=O)/C(=C/c2cccc([N+](=O)[O-])c2)NC(=O)C2CCCCC2)c(C)c1,-21.0,3.0,14.0,1.0*[inhibitor],2.0*[inhibitor],107.0,3.0,103.0
C[C@H](CO)N1C[C@H](C)[C@@H](CN(C)C(=O)c2ccc3ccn(C)c3c2)OCc2cn(nn2)CCCC1=O,.,-2.2,4.6,.,.,.,.,.
c1ccc2c(c1)CCN(c1nc(CN3CCOCC3)nc3sc4c(c13)CCCC4)C2,3.0,-10.2,0.7,135.0*,107.0,110.0,3.0,104.0
Cc1ccc(C2CCN(C(=S)NC(C)C)C2)cc1 (stereo not drawn),-40.0,-8.7,-10.3,48.0*[inhibitor],58.0,99.0,2.0,101.0
SMILES,MEKK2 mut-MEK5,CendR NRP1 mod,SKN-1 inh,MEKK3 PB1 HTS,MEKK2 WT-MEK5,MEKK2wt confirm,MEKK2mut confirm,MEKK3-MEK5 inh
COC(=O)[C@@]1(C(C)C)N=C(c2cc(OC)c(OC)c(OC)c2)[C@]2(O1)C(=O)N(Cc1ccc(OC)cc1)c1ccc(Br)cc12,.,-6.4,6.4,.,.,.,.,.
FC(F)(F)c1ccc(-c2nnc(-c3ccccn3)c(-c3ccccn3)n2)nc1,-37.0,15.6,-2.3,61.0*[inhibitor],66.0,106.0,3.0,103.0
Brc1ccc(Nc2ncnc3[nH]ncc23)cc1,-30.0,9.6,-14.4,73.0*[inhibitor],68.0,101.0,2.0,101.0
COc1cc(/C=C/C(=O)OCC(=O)Nc2cc(C(F)(F)F)ccc2N2CCOCC2)ccc1O,0.0,-1.8,-0.1,152.0*,104.0,105.0,-1.0,104.0
COc1ccc(C(=O)Cn2nnc(-c3ccccc3F)n2)cc1,-2.0,7.1,3.8,95.0,94.0,.,.,.
O=C(NCc1ccc(Cl)cc1)C1CCC(CNS(=O)(=O)c2ccccc2)CC1 (stereo not drawn),8.0,-0.4,-14.9,102.0,101.0,.,.,.
COc1ccc(NC(NC(=O)c2cccnc2)C(Cl)(Cl)Cl)cc1 (stereo not drawn),-1.0,7.5,-3.4,98.0,93.0,.,.,.
Cc1cc(C)cc(C(=O)OCC(=O)NC(=O)NC2CCCC2)c1,.,-5.4,-6.4,.,.,.,.,.
CCOc1cc(-c2ccccc2)nc2c1CN(S(=O)(=O)c1ccc(C)cc1)C(c1cccc(Cl)c1)C2 (stereo not drawn),.,-0.4,2.0,.,.,.,.,.
CCc1cccc(CC)c1NC(=O)c1cccc(NC(=O)c2ccccc2)c1,0.0,-5.3,1.2,100.0,90.0,.,.,.
NC1=NC[C@H](Cc2ccc(O)cc2)N1CCCCC1CCCCC1,20.0,0.8,0.2,112.0,184.0*[inhibitor],127.0,40.0,106.0
Nc1nc(NCc2ccccc2)nc(NCc2ccccc2)c1[N+](=O)[O-],1.0,-0.8,-2.1,152.0*,112.0,106.0,6.0,106.0
Cc1cc(=O)oc2cc(OCCSCCN3CCCCC3)ccc12,5.0,-3.6,-6.1,101.0,100.0,.,.,.
O=[N+]([O-])c1cncc([N+](=O)[O-])c1Nc1cccc(O)c1,-3.0,0.6,2.0,92.0,96.0,.,.,.
CCOc1cc(CNCCO)cc(Br)c1OCc1ccccc1Cl,12.0,14.2,-6.7,102.0,142.0*,148.0,33.0,104.0
Cc1ccc(N(CC2=NCCN2)c2cccc(O)c2)cc1,10.0,4.0,1.0,35.0*![inhibitor],132.0,115.0,2.0,103.0
